Source: PubChem BioAssay (Tox21)
Where “and” joins values, the source holds several entries; their conditions need not be identical. Equal values may be shown once. Records with an inconclusive call do not appear. A call without a number means that no potency is given here. More than one record can exist for a structure, and the calls need not agree. Calls of active or inactive are those of the source. Unless noted, calls come from the whole dose curve; as a rule, active = well fitted curve in the direction sought with a large enough effect in the repeat runs; inconclusive = weak or mixed curves; inactive = no such curve, though single readings can be large; an effect the other way counts as inactive or inconclusive.

How the values were obtained:
[1] = biological target: Luciferin 4-monooxygenase (Photinus pyralis) (UniProt P08659); experiment: qHTS assay to identify small molecule inhibitors of firefly luciferase (AID 1224835); note: nearly all actives have a fitted effect of over 25% in size; note: potency is the fitted concentration of half-maximal effect
How it was run: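 Inhibition of purified Photinus luciferase is measured by luminescence. Substrate levels (D-luciferin, ATP) sit at their KM values. Each compound is tested in a concentration series.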

[2] = qHTS assay to identify small molecule antagonists of the constitutive androstane receptor (CAR) signaling pathway - cell viability counter screen (AID 1224837); note: nearly all actives have a fitted effect of over 45% in size; note: potency is the fitted concentration of half-maximal effect
How it was run: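 Multiplexed cytotoxicity read-out for the CAR antagonist screen: double-stable HepG2-CYP2B6-hCAR cells co-treated with 50 nM CITCO (final) and compound over 15 concentrations, incubated 23 hr, then assessed by CellTiter-Fluor fluorescence.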

[3] = biological target: Nuclear receptor subfamily 1 group I member 3 (Homo sapiens) (UniProt Q14994); experiment: qHTS assay to identify small molecule antagonists of the constitutive androstane receptor (CAR) signaling pathway (AID 1224838); note: nearly all actives have a fitted effect of over 40% in size; note: potency is the fitted concentration of half-maximal effect
How it was run: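 Compounds were titrated across 15 concentrations onto HepG2 cells double-stably expressing hCAR and a CYP2B6-2.2kb reporter, together with 50 nM CITCO (final). After 24 h at 37 C, luciferase activity was measured by luminescence.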

[4] = biological target: Nuclear receptor subfamily 1 group I member 3 (Homo sapiens) (UniProt Q14994); experiment: qHTS assay to identify small molecule agonists of the constitutive androstane receptor (CAR) signaling pathway (AID 1224839); note: nearly all actives have a fitted effect of over 15% in size; note: potency is the fitted concentration of half-maximal effect
How it was run: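 Luminescent ONE-Glo read-out after 24 hr, 37 C exposure of double-stable HepG2-CYP2B6-hCAR reporter cells to a 15-point compound series, in the presence of 0.75 uM PK11195 (final).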

[5] = qHTS assay to identify small molecule antagonists of the estrogen related receptor signaling pathway with the pleiotropic PPARgamma coactivator (PGC) from Tox21 10K library - cell viability counter screen (AID 1224840; active = well fitted cell-killing curve with a large enough effect in the repeat runs, not every such curve was filed as active; note: nearly all actives have a fitted effect of over 40% in size; note: potency is the fitted concentration of half-maximal effect)
How it was run: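 Step one, plate 2,000 PGC/ERR cells per well; step two, incubate 6 h at 37 C/5% CO2; step three, pin-transfer compounds; step four, incubate 17.5 h; step five, add CellTiter-Fluor and read fluorescence after 30 min.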

[6] = qHTS assay to identify small molecule agonists of the hypoxia (HIF-1) signaling pathway - cell viability counter screen (AID 1224844; calls by dose curve; note: nearly all actives have a fitted effect of over 50% in size; note: potency is the fitted concentration of half-maximal effect)
How it was run: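 Tox21 10K compounds were added to HRE-bla ME-180 cells (0.5% dialyzed FBS) and incubated 17 hrs at 37C; ATP-based CellTiter-Glo luminescence then reported cell viability in the same wells.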

[7] = biological target: Thyrotropin receptor (Homo sapiens) (UniProt P16473); experiment: qHTS assay to identify small molecule agonists of the thyroid stimulating hormone receptor (TSHR) signaling pathway (AID 1224843; calls by dose curve; note: nearly all actives have a fitted effect of over 45% in size; note: potency is the fitted concentration of half-maximal effect)
How it was run: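 Screening of the Tox21 10K collection used HEK293 cells engineered with TSHR at 800 cells per well. After a 30-min room-temperature compound exposure, HTRF cAMP reagents were added and fluorescence recorded 1 h later.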

[8] = qHTS assay to identify small molecule agonists of the constitutive androstane receptor (CAR) signaling pathway - cell viability counter screen (AID 1224836); note: nearly all actives have a fitted effect of over 45% in size; note: potency is the fitted concentration of half-maximal effect
How it was run: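 Cell viability multiplexed with the CAR agonist screen: CellTiter-Fluor fluorescence after 23 hr at 37 C. HepG2-CYP2B6-hCAR cells got compounds at 15 concentrations with PK11195 at 0.75 uM final.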

[9] = qHTS assay to identify small molecule antagonists of the estrogen related receptor signaling pathway with the pleiotropic PPARgamma coactivator (PGC) from Tox21 10K library (AID 1224841; call rule not given here; note: actives are mostly falling curves and most rising ones were filed inactive; nearly all actives have a fitted effect of over 50% in size; note: potency is the fitted concentration of half-maximal effect)
How it was run: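 Antagonism in this quantitative HTS is taken from loss of luciferase signal in PGC/ERR cells. Cells (2,000/well) are treated with compounds in DMSO after a 6 h settling period and read by One-Glo luminescence after 18 h.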

[10] = qHTS assay to identify small molecule agonists of the estrogen related receptor signaling pathway with the pleiotropic PPARgamma coactivator (PGC) from Tox21 10K library (AID 1224842); note: nearly all actives have a fitted effect of over 15% in size
How it was run: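 Luminescence from One-Glo (30 min, room temperature) measured after PGC/ERR cells had 18 h at 37 C with pinned compound (23 nL in DMSO). Cells had been seeded at 2,000 per well and pre-incubated 6 h.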

Thyrotropin receptor (Homo sapiens), sequence (P16473 whole entry, looked up): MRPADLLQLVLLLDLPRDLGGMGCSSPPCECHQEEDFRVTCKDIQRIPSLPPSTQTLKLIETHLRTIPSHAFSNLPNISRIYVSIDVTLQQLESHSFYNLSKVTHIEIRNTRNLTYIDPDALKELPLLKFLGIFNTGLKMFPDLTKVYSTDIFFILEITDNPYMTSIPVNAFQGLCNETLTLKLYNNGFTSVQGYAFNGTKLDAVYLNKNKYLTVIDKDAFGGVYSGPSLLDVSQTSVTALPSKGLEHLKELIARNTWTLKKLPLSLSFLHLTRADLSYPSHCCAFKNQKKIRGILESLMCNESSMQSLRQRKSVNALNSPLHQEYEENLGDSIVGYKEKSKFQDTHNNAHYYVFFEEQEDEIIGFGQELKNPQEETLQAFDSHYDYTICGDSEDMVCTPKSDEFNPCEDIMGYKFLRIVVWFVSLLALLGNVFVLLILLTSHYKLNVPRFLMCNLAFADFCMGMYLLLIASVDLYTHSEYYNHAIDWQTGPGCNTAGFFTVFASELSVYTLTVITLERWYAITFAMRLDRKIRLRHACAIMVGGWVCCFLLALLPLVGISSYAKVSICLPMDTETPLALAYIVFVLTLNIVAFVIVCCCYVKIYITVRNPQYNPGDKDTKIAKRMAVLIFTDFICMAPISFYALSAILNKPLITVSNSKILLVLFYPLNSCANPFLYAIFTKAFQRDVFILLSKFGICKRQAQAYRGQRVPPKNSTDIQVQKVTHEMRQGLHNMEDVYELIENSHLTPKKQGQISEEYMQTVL
Luciferin 4-monooxygenase (Photinus pyralis), sequence (P08659 whole entry, looked up): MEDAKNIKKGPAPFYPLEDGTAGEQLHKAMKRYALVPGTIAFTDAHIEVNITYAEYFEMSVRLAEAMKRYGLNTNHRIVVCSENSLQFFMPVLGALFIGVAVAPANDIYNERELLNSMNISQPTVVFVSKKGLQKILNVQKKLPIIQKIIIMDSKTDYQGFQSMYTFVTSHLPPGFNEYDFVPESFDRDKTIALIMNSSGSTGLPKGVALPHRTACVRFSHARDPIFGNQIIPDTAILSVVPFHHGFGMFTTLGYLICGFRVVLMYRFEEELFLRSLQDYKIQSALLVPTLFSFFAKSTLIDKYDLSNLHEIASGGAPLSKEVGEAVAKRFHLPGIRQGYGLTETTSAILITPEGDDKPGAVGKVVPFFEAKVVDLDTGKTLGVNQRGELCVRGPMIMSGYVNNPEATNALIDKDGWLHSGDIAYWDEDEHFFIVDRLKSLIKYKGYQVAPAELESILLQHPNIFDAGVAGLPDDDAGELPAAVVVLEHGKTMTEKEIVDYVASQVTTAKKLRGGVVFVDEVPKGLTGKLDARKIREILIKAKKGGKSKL
Nuclear receptor subfamily 1 group I member 3 (Homo sapiens), sequence (Q14994 whole entry, looked up): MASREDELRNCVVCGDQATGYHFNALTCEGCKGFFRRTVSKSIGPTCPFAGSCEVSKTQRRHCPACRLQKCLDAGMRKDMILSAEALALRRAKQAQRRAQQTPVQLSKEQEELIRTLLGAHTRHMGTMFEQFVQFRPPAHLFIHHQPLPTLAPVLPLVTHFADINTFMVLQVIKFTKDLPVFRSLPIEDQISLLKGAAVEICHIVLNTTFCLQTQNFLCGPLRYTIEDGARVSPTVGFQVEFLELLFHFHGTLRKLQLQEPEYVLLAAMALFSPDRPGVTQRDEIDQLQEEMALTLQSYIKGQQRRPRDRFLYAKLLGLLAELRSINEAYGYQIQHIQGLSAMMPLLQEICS

Row | Structure (SMILES) | Potency [1] | Potency [2] | Potency [3] | Potency [4] | Potency [5] | Potency [6] | Potency [7] | Potency [8] | Potency [9] | Potency [10]
1 | CCSCc1ccccc1OC(=O)NC | inactive | inactive | inactive | 27.3 µM (active) | inactive | inactive | – | – | – | –
2 | CN[C@@H](C)[C@H](O)c1ccccc1 | inactive | inactive | inactive | inactive | inactive | inactive | inactive | – | – | –
3 | CON(C)C(=O)Nc1ccc(Cl)cc1 | inactive | inactive | – | – | inactive | inactive | inactive | inactive | – | –
4 | CC(C)c1ccc(NC(=O)N(C)C)cc1 | 71 µM (active) | inactive | inactive | 48.5 µM (active) | inactive | inactive | inactive | – | inactive | –
5 | O=C=NC1CCCCC1 | inactive | inactive | inactive | inactive | inactive | inactive | inactive | – | inactive | inactive
6 | CCCCC(CC)CO[N+](=O)[O-] (configuration not stated) | inactive | inactive | – | – | inactive | inactive | inactive | inactive | – | –
7 | OCC1CO1 (configuration not stated) | inactive | inactive | – | – | inactive | inactive | – | inactive | – | –
8 | COc1ccccc1N1CCNCC1 | inactive | inactive | – | – | inactive | inactive | inactive | inactive | – | –
9 | CC(=O)OC(c1ccccc1)C(Cl)(Cl)Cl (configuration not stated) | inactive | inactive | – | – | inactive | inactive | inactive | inactive | – | –
10 | O=C(N[C@H]1CN2CCC1CC2)c1ccc2c(c1)OCCO2 | inactive | inactive | inactive | inactive | inactive | inactive | inactive | – | inactive | inactive
11 | CCOP(=S)(S)OCC | 33.4 µM (active) | inactive | inactive | inactive | inactive | inactive | inactive | – | inactive | inactive
12 | CC(Cl)C(=O)O (configuration not stated) | inactive | inactive | inactive | inactive | inactive | inactive | inactive | – | – | –
13 | CCC[N+](CCC)(CCC)CCC | inactive | inactive | inactive | inactive | inactive | inactive | – | – | – | inactive
14 | Nc1cccc2ccccc12 | inactive | inactive | inactive | 30.8 µM (active) and 61.1 µM (active) | inactive | inactive | inactive | – | – | –
15 | CCCCOC(=O)CCC(=O)OCCCC | inactive | inactive | inactive | inactive | inactive | inactive | inactive | – | inactive | inactive
16 | CCC(C)(C)c1ccc(O)c(C(C)(C)CC)c1 | inactive | – | 60.4 µM (active) | inactive | 53.9 µM (active) and inactive | 19.3 µM (active) and 24.5 µM (active) | 13.5 µM (active) and 24.3 µM (active) | 60.4 µM (active) | 60.4 µM (active) and inactive | inactive
17 | O=C(O)c1cc(Cl)ccc1Cl | inactive | inactive | – | – | inactive | inactive | – | inactive | – | –
18 | CC(CC(C(N)=O)(c1ccccc1)c1ccccc1)N(C)C (configuration not stated) | inactive | inactive | – | – | inactive | inactive | inactive | inactive | – | –

Row | Structure (SMILES) | Potency [1] | Potency [2] | Potency [3] | Potency [4] | Potency [5] | Potency [6] | Potency [7] | Potency [8] | Potency [9] | Potency [10]
19 | O=C(NC(=O)c1cc(F)c(F)cc1Cl)Nc1cc(F)ccc1N1CCC(C(=O)O)CC1 | inactive | inactive | – | – | inactive | inactive | inactive | inactive | – | –
20 | CC(C)(C)N(NC(=O)c1ccc(Cl)cc1)C(=O)c1ccccc1 | inactive | 8.58 µM (active) | inactive | inactive | inactive | inactive | – | – | inactive | inactive
21 | CCCSP(=S)(OCC)Oc1ccc(SC)cc1 (configuration not stated) | inactive | inactive | inactive | 21.7 µM (active) | inactive | inactive | 19.3 µM (active) | – | inactive | inactive
22 | C[N+]1(CCC(C(N)=O)(c2ccccc2)c2ccccc2)CCCCC1 | inactive | inactive | – | – | inactive | inactive | inactive | inactive | – | –
23 | CC(C)(C)c1ccc(CCOc2ncnc3ccccc23)cc1 | inactive | inactive | inactive | inactive | inactive | inactive | inactive | – | – | –
24 | c1ccc2sc(SNC3CCCCC3)nc2c1 | 11.1 µM (active) and 22.4 µM (active) | inactive | inactive | 53.9 µM (active) | inactive | – | inactive | – | – | –
25 | O=C(Cc1ccccc1)c1ccccc1 | 71 µM (active) | inactive | inactive | 54.5 µM (active) | inactive | inactive | inactive | – | – | –
26 | Cc1cccc(C)c1NC1=NCCCS1 | inactive | inactive | – | – | inactive | inactive | inactive | inactive | – | –
27 | C[N+](C)(C)CC1CO1 (configuration not stated) | inactive | inactive | – | – | inactive | inactive | inactive | inactive | – | –
28 | Cc1nc2ccccc2c(=O)n1-c1ccccc1Cl | inactive | 16.9 µM (active) | inactive | inactive | – | inactive | – | – | inactive | inactive
29 | O=C([O-])c1ccccn1.O=C([O-])c1ccccn1.O=C([O-])c1ccccn1.[Cr+3] | inactive | inactive | inactive | inactive | inactive | inactive | – | – | – | –
30 | CCC1CCC(=O)O1 (configuration not stated) | inactive | inactive | – | – | inactive | inactive | inactive | inactive | – | –
31 | CCOC(=O)c1cncn1C(C)c1ccccc1 (configuration not stated) | inactive | inactive | inactive | – | inactive | inactive | inactive | – | inactive | inactive
32 | O=C(CCl)CCl | inactive | inactive | – | – | inactive | 21.9 µM (active) | inactive | inactive | – | –
33 | CC(C)OC(=O)Cc1ccccc1 | inactive | inactive | – | – | inactive | inactive | inactive | inactive | – | –
34 | Clc1ccccc1 | inactive | inactive | inactive | inactive | inactive | inactive | inactive | – | inactive | inactive
35 | CCCCC(CC)COC(=O)c1c(Br)c(Br)c(Br)c(Br)c1C(=O)OCC(CC)CCCC (configuration not stated) | inactive | inactive | inactive | inactive | inactive | inactive | – | – | – | –
